The structures appear in SMILES notation. About 83,000 compounds went through this panel and 20% of them were active in at least one assay; those are over-represented in the sample as a whole.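 Cell lines were cultured in 96-well plates, exposed to a single compound concentration, and assessed for percent growth 48 hours later.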 Active and inactive are the calls of the source. How the source made its calls: active means growth percent below 10; inactive means the rest.

The first test concerns SF-268 CNS. The test can be described thus: NCI-60 one-dose screen, 48 h (100 = growth as untreated, 0 = no growth, -100 = all killed). To be noted: 10 µM unless noted.
Turning to `CCCSC1=NC2C(N(CC)C(=O)N2CC)N1/N=C/C=C/c1ccccc1[N+](=O)[O-]` (stereo unspecified), the growth was 48.1% (inactive).

Consider `COC(=O)C1=Nc2ccc(F)cc2/C1=C/c1sc(=S)[nH]c1O`, for which the growth was 13.1% (inactive).

Turning to `O=C1c2cc(Br)ccc2Oc2cc([N+](=O)[O-])ccc2N1c1ccc(I)cc1F`, the growth is 93.1% (inactive).

In the case of `COc1cccc(-c2nn(C)c3sc(C(=O)NCCN4CCN(c5ccccc5F)CC4)cc23)c1`, the growth was 76.9% (inactive).

With `O=S(=O)(c1ccccc1)n1cc2c(c1-c1ccccc1)CCc1sc(Nc3ccccc3)nc1-2`, the growth is 86.7% (inactive).

Turning to `CN1CCN(Cc2ccc(NC(=O)c3cncc(C#Cc4nc(N)nc5[nH]ncc45)c3)cc2C(F)(F)F)CC1`, the growth is 102% (inactive).

As to `Clc1ccc(-c2nnc(COc3ccc(C4=NNC(c5ccco5)C4)cc3)o2)cc1` (stereo unspecified), the growth is 93.9% (inactive).

Regarding `CC(=O)c1ccc(Cc2ccc(C(C)=O)s2)s1`, the growth is 101% (inactive).

On to `CCOC(=O)c1cnc2ccc(Cl)cc2c1NCCCN(C)C`, for which the growth was 1.81% (active).

`CCN1C(=O)N(CC)C2C1NN=c1s/c(=C3\C(=O)N(CC(C)(C)C)c4ccccc43)c(=O)n12` (stereo unspecified): the growth was 40% (inactive).

As for `CC(=O)c1ccc2oc(=O)n(Cc3ccc(C#N)cc3)c(=O)c2c1`, the growth is 99.1% (inactive).

In the case of `O=C1/C(=C/c2cccc(O)c2)COc2ccc(O)cc21`, the growth is 90.3% (inactive).

For `O=C(Nc1nc2c(s1)CCc1c-2c(Br)n(Cc2ccccc2)c1Br)c1ccccc1`, the growth is 60.7% (inactive).

Turning to `Nc1n[nH]c2ccc([C@@H]3Nc4ccc5[nH]ncc5c4[C@H]4[C@H]5CCC(C5)[C@H]43)cc12`, the growth was 25% (inactive).

Turning to `CN(C)c1ccc(/C=C/c2ccnc3c(O)cccc23)cc1`, the growth is 12.5% (inactive).

`CCOC(=O)c1cc2c(n1Cc1cccc(OC)c1)-c1oncc1CCC2`: the growth was 38.8% (inactive).

`Cn1nc(C(C)(C)C)cc1NC(=O)Cc1ccc(/C=C2\C(=O)Nc3ccccc32)cc1`: the growth was 63.1% (inactive).

Take `Cc1c(C(=O)OCCO)cc(-c2ccc(Cl)cc2)n1-c1ccc(Cl)cc1Cl`: the growth was 70.4% (inactive).

With `CCC1=C[C@]2(C3CC(=O)N(c4ccccc4)C3=O)CC(C(C)(C)C)C[C@@H]2[C@@H]2C(=O)N(c3ccccc3)C(=O)[C@H]12` (stereo partly specified), the growth is 78.5% (inactive).

In the case of `Nc1ccc(-c2nn3c(CCC(=O)c4nc5ncccc5[nH]4)nnc3s2)c(O)c1`, the growth is 73.5% (inactive).

Take `CCCCCCc1cc2cc(-c3nc4ccccc4[nH]3)c(=Nc3ccccc3C)oc2cc1O`: the growth is 65.5% (inactive).

For `COc1ccc(OC)c(N(CCN2C(=O)c3ccccc3C2=O)C(=O)CCl)c1`, the growth is 35.3% (inactive).

As to `COc1ccc(C)c2sc(N(Cc3cccnc3)C(=O)c3ccc(C#N)cc3)nc12`, the growth was 10.9% (inactive).

As to `O=C(/C=C/c1ccccn1)c1ccc(OCc2nnc(-c3ccc(Cl)cc3)o2)cc1`, the growth was 28.6% (inactive).

Take `COc1ccc(C2C3=C(COC3=O)N(CCO)c3cc4c(cc32)CCC4)cc1` (stereo unspecified): the growth was 74.5% (inactive).

With `CN(C)/C=C1\SC(=Nc2ccc(Cl)cc2)NC1=O`, the growth was 101% (inactive).

Take `c1ccc(CNc2nc(Nc3ccccc3)nc3ccccc23)cc1`: the growth is 50.7% (inactive).

`COc1ccc2c(c1)C=C1CSCC3=Cc4cc(OC)ccc4OC13O2`: the growth was 41.1% (inactive).

For `COc1ccc(C(O)(CCC(C)C)C(CN2CCOCC2)c2ccc(Cl)cc2)cc1` (stereo unspecified), the growth is 80.2% (inactive).

`COC(=O)[C@H]1CCCN1C(=O)[C@H]1CCCN1C(=O)[C@H](Cc1c[nH]c2ccccc12)NC(=S)Nc1cc(C(F)(F)F)cc(C(F)(F)F)c1`: the growth is 47.8% (inactive).

In the case of `CCn1c(Cc2ccccc2Nc2c(Cl)cccc2Cl)nnc1SCC(=O)NN1C(=O)/C(=C/c2cccc(OC)c2OC)SC1=S`, the growth is 96.1% (inactive).

In the case of `CCCC(c1nnnn1C1CCCCC1)N1CCN(C(=O)c2ccco2)CC1` (stereo unspecified), the growth is 60.8% (inactive).

With `C1=CC2(C=C1)OC21CCC2(C=CC3(C2)OC3C2CCCCC2)CC1` (stereo unspecified), the growth is 104% (inactive).

As to `O=C(NC1CCN(Cc2ccccc2)CC1)c1cc(C(=O)NC2CCN(Cc3ccccc3)CC2)cc(C(=O)NC2CCN(Cc3ccccc3)CC2)c1`, the growth is 71.4% (inactive).

Turning to `COc1cc(-c2c3c(c(Br)n2Cc2ccccc2)-c2nc(N)sc2CC3)cc(OC)c1OC`, the growth is 88.2% (inactive).

`NC(CCc1nc2ccccc2c(=O)[nH]1)C(=O)O` (stereo unspecified): the growth is 106% (inactive).

In the case of `Nc1no[n+]([O-])c1-c1nnc2c(n1)-c1ccccc1C2=O`, the growth is 76.5% (inactive).

Take `CCOc1ccc(-c2nonc2NC(=O)c2cccc(C)c2)cc1OCC`: the growth is 84.1% (inactive).

Turning to `Cc1ccc(OCCCCCCNCCO)c(C)c1`, the growth is 4.83% (active).

A further test concerns SF-295 CNS. The test is described as above. To be noted: 10 µM unless noted.
On to `CCCSC1=NC2C(N(CC)C(=O)N2CC)N1/N=C/C=C/c1ccccc1[N+](=O)[O-]` (stereo unspecified), for which the growth is 12.9% (inactive).

Turning to `COC(=O)C1=Nc2ccc(F)cc2/C1=C/c1sc(=S)[nH]c1O`, the growth is 13.8% (inactive).

With `O=C1c2cc(Br)ccc2Oc2cc([N+](=O)[O-])ccc2N1c1ccc(I)cc1F`, the growth is 98.2% (inactive).

With `COc1cccc(-c2nn(C)c3sc(C(=O)NCCN4CCN(c5ccccc5F)CC4)cc23)c1`, the growth was -55.6% (active).

Turning to `CN1CCN(Cc2ccc(NC(=O)c3cncc(C#Cc4nc(N)nc5[nH]ncc45)c3)cc2C(F)(F)F)CC1`, the growth is 108% (inactive).

As to `CC(=O)c1ccc(Cc2ccc(C(C)=O)s2)s1`, the growth is 114% (inactive).

Regarding `CCN1C(=O)N(CC)C2C1NN=c1s/c(=C3\C(=O)N(CC(C)(C)C)c4ccccc43)c(=O)n12` (stereo unspecified), the growth was 15.9% (inactive).

As for `CC(=O)c1ccc2oc(=O)n(Cc3ccc(C#N)cc3)c(=O)c2c1`, the growth was 99.1% (inactive).

With `O=C1/C(=C/c2cccc(O)c2)COc2ccc(O)cc21`, the growth is 105% (inactive).

As for `O=C(Nc1nc2c(s1)CCc1c-2c(Br)n(Cc2ccccc2)c1Br)c1ccccc1`, the growth is 62.5% (inactive).

Consider `Nc1n[nH]c2ccc([C@@H]3Nc4ccc5[nH]ncc5c4[C@H]4[C@H]5CCC(C5)[C@H]43)cc12`, for which the growth was 14% (inactive).

As to `CN(C)c1ccc(/C=C/c2ccnc3c(O)cccc23)cc1`, the growth is -8% (active).

On to `CCOC(=O)c1cc2c(n1Cc1cccc(OC)c1)-c1oncc1CCC2`, for which the growth was 7.73% (active).

In the case of `Cn1nc(C(C)(C)C)cc1NC(=O)Cc1ccc(/C=C2\C(=O)Nc3ccccc32)cc1`, the growth was 51.7% (inactive).

As for `Cc1c(C(=O)OCCO)cc(-c2ccc(Cl)cc2)n1-c1ccc(Cl)cc1Cl`, the growth was 75.3% (inactive).

With `CCC1=C[C@]2(C3CC(=O)N(c4ccccc4)C3=O)CC(C(C)(C)C)C[C@@H]2[C@@H]2C(=O)N(c3ccccc3)C(=O)[C@H]12` (stereo partly specified), the growth is 93.6% (inactive).

Take `Nc1ccc(-c2nn3c(CCC(=O)c4nc5ncccc5[nH]4)nnc3s2)c(O)c1`: the growth was 97.1% (inactive).

`COc1ccc(C)c2sc(N(Cc3cccnc3)C(=O)c3ccc(C#N)cc3)nc12`: the growth is -28.9% (active).

For the compound `COc1ccc(C2C3=C(COC3=O)N(CCO)c3cc4c(cc32)CCC4)cc1` (stereo unspecified), the growth was 16.3% (inactive).

Consider `CN(C)/C=C1\SC(=Nc2ccc(Cl)cc2)NC1=O`, for which the growth was 101% (inactive).

As to `c1ccc(CNc2nc(Nc3ccccc3)nc3ccccc23)cc1`, the growth was -61.1% (active).

Consider `COc1ccc2c(c1)C=C1CSCC3=Cc4cc(OC)ccc4OC13O2`, for which the growth was 2.44% (active).

Regarding `CCn1c(Cc2ccccc2Nc2c(Cl)cccc2Cl)nnc1SCC(=O)NN1C(=O)/C(=C/c2cccc(OC)c2OC)SC1=S`, the growth is 95% (inactive).

In the case of `C1=CC2(C=C1)OC21CCC2(C=CC3(C2)OC3C2CCCCC2)CC1` (stereo unspecified), the growth is 106% (inactive).

For `NC(CCc1nc2ccccc2c(=O)[nH]1)C(=O)O` (stereo unspecified), the growth is 104% (inactive).

Turning to `Nc1no[n+]([O-])c1-c1nnc2c(n1)-c1ccccc1C2=O`, the growth is 86.7% (inactive).

In the case of `CCOc1ccc(-c2nonc2NC(=O)c2cccc(C)c2)cc1OCC`, the growth was 27.8% (inactive).

For the origin of these results see PubChem BioAssay (NCI).
